Measured values taken from PubChem BioAssay (NCATS).
Results filed as inconclusive are left out. Unmarked numbers belong to inactive results. Calls come from the whole dose curve; as a rule, active = well fitted inhibition curve with a large enough effect; inconclusive = small, poorly fitted or top-dose-only effect; inactive = flat fitted curve, though single readings scatter.

target: Calcium and integrin-binding protein 1 (Homo sapiens) (UniProt Q99828); assay: Primary qHTS for Identification of Calcium Integrin Binding Protein 1 (CIB1) Competitor (AID 1508620); details: CIB1-GST / FITC-alphaIIb peptide fluorescence polarization; series mostly up to 114 µM; activity change, negative = inhibition: at the top concentration; note: top concentration of the series differs between compounds
Outline: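 Fluorescence polarization competition: GST-tagged CIB1 (1 uM final) preincubated with compound 15 min at room temperature, then FITC-labelled alphaIIb peptide (100 nM final) added. After 15 min at room temperature, polarization read at Ex 480/Em 540.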
% is set by controls: 0 for no effect and ±100 for the full control effect.

Chain of Calcium and integrin-binding protein 1 (Homo sapiens) (Q99828 whole entry, looked up): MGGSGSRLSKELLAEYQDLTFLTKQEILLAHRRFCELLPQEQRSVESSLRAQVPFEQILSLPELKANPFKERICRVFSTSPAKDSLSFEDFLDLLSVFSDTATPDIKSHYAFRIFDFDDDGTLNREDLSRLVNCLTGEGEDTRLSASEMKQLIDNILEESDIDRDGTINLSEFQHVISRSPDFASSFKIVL

Row | SMILES | activity change, negative = inhibition [%]
1 | O=C(Nc1ccc2ccccc2c1)Nc1nnc(-c2ccccc2F)s1 | 7.05
2 | O=C(Nc1cccc2nn(-c3ccc(F)cc3)cc12)c1ccccn1 | -0.135
3 | COc1ccc(-c2csc3ncnc(Sc4nnnn4C)c23)cc1 | -1.35
